Screening results from PubChem BioAssay.
G9a block – qHTS Assay for Inhibitors of Histone Lysine Methyltransferase G9a | G9a H3K9 monomethylation, AlphaScreen, 2 h | 8.8% of 350,000 active | Histone-lysine N-methyltransferase EHMT2 (Homo sapiens), Q96KQ7 | Potency, µM (highest dose often 102 µM), without a hit: at the highest dose activity, negative = inhibition, most hits filed as inhibitors | AID 504332, 2011; further: potency means the concentration at half of the fitted maximal effect; on the % scale 0 is the no-effect control and ±100 the full control effect; nearly all actives have a fitted effect of over 75% in size
Target sequence (Q96KQ7 913-1193 limits assumed): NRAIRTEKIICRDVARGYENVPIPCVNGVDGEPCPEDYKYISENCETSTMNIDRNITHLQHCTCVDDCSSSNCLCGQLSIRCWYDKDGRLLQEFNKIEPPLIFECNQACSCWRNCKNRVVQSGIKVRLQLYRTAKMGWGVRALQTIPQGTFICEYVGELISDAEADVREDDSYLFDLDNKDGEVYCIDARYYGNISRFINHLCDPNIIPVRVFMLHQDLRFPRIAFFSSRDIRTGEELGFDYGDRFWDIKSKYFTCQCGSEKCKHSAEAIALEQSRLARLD
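AlphaScreen detection with an anti-monomethyl H3K9 antibody quantified product after a 2 h room-temperature reaction containing 500 nM biotinylated H3K9 peptide, 20 µM SAM and 20 nM enzyme, which had been preincubated 15 min with compound.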
Six1-Eya2 blk – qHTS Assay for Inhibitors of the Six1/Eya2 Interaction | Homeobox protein SIX1 (Homo sapiens) + Protein phosphatase EYA2 (Homo sapiens), … | AlphaScreen GST-Six1/His-Eya2 binding, biochemical; active compounds read low | activity change, % (test concentration not listed) | 0.56% of 360,000 active | AID 651725, 2012; in the data active means activity change below about -65%; inconclusive means mostly about -30% to -63%; further: on the % scale 0 is the no-effect control and ±100 the full control effect
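Six1/Eya2 binding was read as AlphaScreen signal after compounds were pinned into GST-Six1 plus His-tagged Eya2 (5X stock 250/500 nM) in pH 8.0 Tris/NaCl/TCEP buffer, beads added, then incubated 1 h, 37 C, dark.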
HP1b binding inh – HTS for Inhibitors of HP1-beta Chromodomain Interactions with Methylated Histone Tails; Chromobox protein homolog 1 (Homo sapiens), P83916; AlphaScreen HP1-beta / biotin-H3K9me3 peptide binding; Potency, µM (doses to about 114 µM), for inactives: top-dose activity change, negative = inhibition, hits mostly inhibitors; 0.56% of 390,000 active; further: potency means the concentration at half of the fitted maximal effect; nearly all actives have a fitted effect of over 70% in size
Target sequence (P83916 whole entry, looked up): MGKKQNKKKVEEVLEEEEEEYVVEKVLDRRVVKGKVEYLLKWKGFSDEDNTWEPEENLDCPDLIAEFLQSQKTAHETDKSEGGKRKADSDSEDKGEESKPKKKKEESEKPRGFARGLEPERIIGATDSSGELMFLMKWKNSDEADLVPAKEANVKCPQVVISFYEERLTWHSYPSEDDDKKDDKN
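Compound inhibition of the preformed complex between 50 nM HP1-beta and 50 nM biotinylated H3K9me3 peptide was read by AlphaScreen. Buffer was PBS pH 7.4 with 0.01% Tween-20. Incubations ran 30 min at room temperature, with 10 ug/mL donor/acceptor beads.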
CtBP-E1A blk – qHTS Assay for Inhibitors of the CtBP/E1A Interaction. AID 651724, 2012. AlphaScreen GST-E1A/His-CtBP binding, 1536-well; active compounds read low. 0.49% of 340,000 active. activity change, % (test concentration not listed). CtBP / adenovirus E1A interaction (AlphaScreen); in the data active means activity change below about -65%; inconclusive means mostly about -30% to -63%; further: on the % scale 0 is the no-effect control and ±100 the full control effect
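Homogeneous bead-based format: GST-tagged E1A captured on glutathione donor beads, His-tagged CtBP on nickel acceptor beads; compounds precede bead addition by 2 h at 37 °C.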
JMJD2A Tudor – qHTS Assay for Inhibitors of JMJD2A-Tudor Domain. AlphaScreen JMJD2A-Tudor / H3K4me3 peptide binding. Potency, µM (titrated, usually from 114 µM), for inactives: top-dose activity change, negative = inhibition, hits mostly inhibitors. 4.4% of 390,000 active; further: potency means the concentration at half of the fitted maximal effect; on the % scale 0 is the no-effect control and ±100 the full control effect; nearly all actives have a fitted effect of over 50% in size
BAZ2B inh – qHTS Assay for Inhibitors of BAZ2B; Bromodomain adjacent to zinc finger domain protein 2B (Homo sapiens), Q9UIF8; AlphaScreen BAZ2B-H3K14Ac peptide displacement; Potency, µM (series often up to 114 µM), inactives show at the highest dose activity change, negative = inhibition, usual class: inhibitors; 4.4% of 360,000 active; AID 504333, 2011; further: potency means the concentration at half of the fitted maximal effect; on the % scale 0 is the no-effect control and ±100 the full control effect; nearly all actives have a fitted effect of over 60% in size
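Protein-peptide AlphaScreen: BAZ2B 50 nM, b-H3K14Ac 50 nM, 1x PBS pH 7.4 + 0.01% Tween-20. Preincubation 30 min RT; cpd 30 min RT (top 110 uM); beads 20 min RT, light-protected.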
Starred values were filed as active, the others as inactive; [ ] = another dose, or the depositor's remark. Shown are actives, neighbours in structure and some others; about 10% of the full set was active somewhere. Unless noted, the call rests on the fitted dose curve; in most records, active means well fitted inhibition curve with a large enough effect; inconclusive means small, poorly fitted or top-dose-only effect; inactive means no such curve, though single readings can be large or run the other way.

`c1ccc2c(c1)CCN(c1nc3cc4c(cc3s1)OCO4)C2` gave G9a block 3.2µM*, Six1-Eya2 blk -22, HP1b binding inh -24%, CtBP-E1A blk -25, JMJD2A Tudor -34%[57.1 µM] and BAZ2B inh inconclusive.
`O=C(Nc1nc2n(n1)C(c1ccc(F)cc1)C=C(c1ccc(Cl)cc1)N2)c1ccco1` (centres undefined) gave G9a block inconclusive, HP1b binding inh 19%, JMJD2A Tudor -16% and BAZ2B inh -4%.
`CCCCOC(=O)c1ccc(-n2nnc3c(sc4nc(C)cc(C)c43)c2=O)cc1` gave G9a block -1%[59 µM], HP1b binding inh 34%, JMJD2A Tudor -24% and BAZ2B inh -1%.
C=CCNC(=S)NNC(=O)COc1cccc(Cl)c1 was read as G9a block 25µM*, Six1-Eya2 blk -2, HP1b binding inh 17%, CtBP-E1A blk 0, JMJD2A Tudor -7% and BAZ2B inh -5%.
For CC(C)Cn1c(-c2cccnc2)nc2c1c(=O)[nH]c(=O)n2CC(C)C the results were G9a block -7%, Six1-Eya2 blk 4, HP1b binding inh 21%, CtBP-E1A blk -1, JMJD2A Tudor -5% and BAZ2B inh 2%.
`CCc1ccc2nc(Nc3nc(COC)cc(=O)[nH]3)nc(C)c2c1` gave G9a block 24%[59 µM], Six1-Eya2 blk -3, HP1b binding inh 3%, CtBP-E1A blk -6, JMJD2A Tudor -21% and BAZ2B inh 0%.
For O=C(Nc1cccc2cccnc12)c1ccc2c(c1)OCCO2 the results were G9a block 36%[59 µM], Six1-Eya2 blk 8, HP1b binding inh 59%, CtBP-E1A blk 13, JMJD2A Tudor -4% and BAZ2B inh 42%.
`Cc1ccc2nc(C)cc(N/N=C/c3ccccc3O)c2c1` gave G9a block 16%, Six1-Eya2 blk -16, HP1b binding inh 8%, JMJD2A Tudor -35% and BAZ2B inh -34%.
Screening O=C(O)CC(CC(=O)N1CCN(C(=O)c2ccco2)CC1)c1ccccc1 (centres undefined) returned G9a block 43%, Six1-Eya2 blk 3, HP1b binding inh 39%, CtBP-E1A blk -2, JMJD2A Tudor -3% and BAZ2B inh -14%.
Screening CCCCCCCCNC(=S)NCCN1CCCCC1 returned G9a block 45µM*, Six1-Eya2 blk -1, HP1b binding inh inconclusive, JMJD2A Tudor 79µM* and BAZ2B inh inconclusive.
Screening CC(C)n1c(-c2ccco2)csc1=Nc1cccnc1 returned G9a block 13µM*, Six1-Eya2 blk -29, HP1b binding inh inconclusive, CtBP-E1A blk -27, JMJD2A Tudor 56µM* and BAZ2B inh 28µM*.
For COc1ccc(C2CC(=O)Oc3c(C(CCN4CCOCC4)c4cc(OC)c(OC)c(OC)c4)c(OC)cc(OC)c32)cc1 (centres undefined) the results were G9a block inconclusive, Six1-Eya2 blk -16, HP1b binding inh 9%, CtBP-E1A blk -20, JMJD2A Tudor inconclusive and BAZ2B inh -37%.
C[C@@H]1CN([C@H](C)CO)C(=O)c2cc(NC(=O)c3ccncc3)ccc2O[C@@H]1CN(C)C(=O)Nc1ccccc1 was read as Six1-Eya2 blk 0, HP1b binding inh 4%, CtBP-E1A blk -12 and JMJD2A Tudor 50µM*.
For Cc1nn(-c2ccccc2)c(C)c1/C=N\N1CCN(c2ccc(Cl)cc2)CC1 the results were G9a block inconclusive, Six1-Eya2 blk -11, HP1b binding inh inconclusive, CtBP-E1A blk -2, JMJD2A Tudor 28µM* and BAZ2B inh 32µM*.
For O=C(OCC(=O)N1CCN(C(=O)c2ccco2)CC1)c1cc(-c2ccco2)nc2ccccc12 the results were Six1-Eya2 blk -26, HP1b binding inh 32µM*, CtBP-E1A blk -20, JMJD2A Tudor 40µM* and BAZ2B inh 20µM*.
C=CCN1CCN(C(c2ccc(Cl)cc2)c2nnnn2CCc2ccc(OC)c(OC)c2)CC1 (centres undefined) was read as G9a block -38%[59 µM], Six1-Eya2 blk 0, HP1b binding inh 73%, CtBP-E1A blk -2, JMJD2A Tudor 1% and BAZ2B inh -6%.
For O=C1C(=Cc2cn(-c3ccccc3)nc2-c2ccc(OCc3ccccc3)cc2)SC(=S)N1CCS(=O)(=O)O the results were Six1-Eya2 blk -74* and CtBP-E1A blk -19.
`CC(=O)NCCOc1nc(N(C)C)nc(N2CCOCC2)n1` gave G9a block -5%[12.7 µM], Six1-Eya2 blk 3, HP1b binding inh 32%, CtBP-E1A blk 1, JMJD2A Tudor 5% and BAZ2B inh 10%.
`COc1ccc(C2C(C(C)=O)=C(O)C(=O)N2CCc2ccccc2)c(OC)c1` (centres undefined) gave G9a block inconclusive, Six1-Eya2 blk -1, HP1b binding inh 11%, CtBP-E1A blk -13, JMJD2A Tudor 32µM* and BAZ2B inh inconclusive.
Cc1ccc(NC(=O)N2CCC(NC(=O)c3cccc(C)c3)CC2)cc1 was read as G9a block 7.9µM*, Six1-Eya2 blk -9, HP1b binding inh inconclusive, CtBP-E1A blk -6, JMJD2A Tudor 40µM* and BAZ2B inh 50µM*.
`COc1ccc(C)cc1NC(=O)C1C2C=CC(C2)C1C(=O)O` (centres undefined) gave G9a block -38%, Six1-Eya2 blk 0, HP1b binding inh 10%, CtBP-E1A blk 2, JMJD2A Tudor -27% and BAZ2B inh 3%.
For O=Nc1c(-c2c(O)[nH]c3ccccc23)[nH]c2ccccc12 the results were G9a block 8.9µM*.
`C/C(=C\C(=O)c1ccc(F)cc1)Nc1ccc(N2CCOCC2)cc1` gave G9a block 40µM*, Six1-Eya2 blk -19, HP1b binding inh 3%, CtBP-E1A blk -23, JMJD2A Tudor inconclusive and BAZ2B inh -9%.
For Fc1ccccc1CN1CCC(Cc2ccccc2)CC1 the results were Six1-Eya2 blk 12, HP1b binding inh inconclusive, CtBP-E1A blk -12, JMJD2A Tudor 0.89µM* and BAZ2B inh inconclusive.
Screening Cc1cc(C(F)(F)F)c(C#N)c(SCC(=O)Nc2nc3ccccc3s2)n1 returned G9a block 5%[59 µM], Six1-Eya2 blk 16, HP1b binding inh 44%, CtBP-E1A blk 2, JMJD2A Tudor -16% and BAZ2B inh 3%.
